Hit rate of the full screen: of about 220,000 compounds, about 2,600 (1.2%) were called active.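 How the source made its calls: active means activation above the mean of all tested compounds plus 3 SD, set per screening run (cut at about 8.8% in these data); inactive means the rest.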 This excerpt belongs to a sample that is enriched for actives.
target: Wee1-like protein kinase (Homo sapiens) (UniProt P30291); assay: Wee1 degradation inhibitors, primary screen, cell-based, HeLa, Wee1K328M-luciferase, luminescence (AID 1321); details: HeLa Luc-Wee1K328M stability, at 5 µM, active compounds read high, 100% = proteasome inhibitor MG132 effect;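 further: cells exposed to compound for 20 h before luminescence read; 0% = DMSO alone and 100% = MG132 at 30 µM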

Structure (SMILES) | reporter increase
FC(F)(F)c1cccc(-c2nc(COc3ccc(Cl)cc3Cl)no2)c1 | 1.86% (inactive)
Cc1c(Br)c([N+](=O)[O-])nn1CC(=O)N1CCN(Cc2ccccc2)CC1 | 9.26% (active)
O=C(CSc1nc2[nH]ncc2c(=O)n1-c1ccccc1)N1CCCc2ccccc21 | -1.42% (inactive)
O=C(NC(=O)c1cc(OCC(F)(F)F)ccc1OCC(F)(F)F)Nc1ccccc1 | -0.42% (inactive)
Cc1ccc(/C=N/NC(=S)Nc2cccc(S(=O)(=O)N(C)C)c2)o1 | 9.21% (active)
C/C(=N\NC(=S)Nc1ccc(C)cc1)c1cc2ccccc2o1 | 5.15% (inactive)
C/C=C/c1ccc(OCC(O)CN2CCCCCCC2)c(OC)c1 (stereo not drawn) | -0.18% (inactive)
CCCCNC(=S)N/N=C1\CCCCc2ccccc21 | 9.73% (active)
CCC(=O)Nc1cccc(NC(=O)c2cccnc2)c1 | 14.3% (active)
COc1ccccc1N1CCN(C(=O)CSc2ncnc3c2cnn3-c2ccc(C)c(C)c2)CC1 | 3.89% (inactive)
CCC(C)NC(=O)C1c2ccccc2Oc2ccccc21 (stereo not drawn) | 2.05% (inactive)
O=C1C2C3C=CC(C3)C2C(=O)N1c1ccc(S(=O)(=O)Nc2nccs2)cc1 (stereo not drawn) | -1.57% (inactive)
OCCC1CN(Cc2cccc(O)c2)CCN1CCc1ccccc1 (stereo not drawn) | -3.15% (inactive)
CC1CC(=O)Nc2ccccc2N1S(=O)(=O)c1cccs1 (stereo not drawn) | 4.07% (inactive)
O=C(CSc1ccc(/C=N/NC(=O)c2cccc(F)c2)o1)Nc1ccccc1 | 9.46% (active)
COc1ccc(O)c(C(=O)c2cnc3onc(C(C)C)c3c2)c1 | -2.73% (inactive)
Cc1ccc(/C=N/NC(=O)CSc2ccccn2)o1 | 3.47% (inactive)
Cc1ccc(OCC(=O)N/N=C/c2ccncc2)cc1 | -0.52% (inactive)
C=CCn1c(=S)sc2c(=O)[nH]c(C)nc21 | 9.98% (active)
COc1ccc(CCN2C(=O)C3CC=C(C)CC3C2=O)cc1OC (stereo not drawn) | 5.14% (inactive)
O=C(Nc1ccccc1N1CCOCC1)c1csc2c1CCCC2 | -0.73% (inactive)
O=C1/C(=C/c2cccs2)SC(=S)N1C1CCS(=O)(=O)C1 (stereo not drawn) | 2.22% (inactive)
COc1ccccc1N1CCN(C(=O)c2cn(-c3ccccc3)nc2-c2cccnc2)CC1 | -0.84% (inactive)
CCCNC(=O)NCc1ccc(N2CCCC2=O)cc1 | 10.3% (active)
COc1ccc(CCNC(=O)C(=O)NCC2CCNCC2)cc1OC | -1.92% (inactive)

Structure (SMILES) | reporter increase
O=C(O)CCn1cc(/C=C/C(=O)c2ccc(Cl)cc2)c(-c2cccc(Br)c2)n1 | -0.48% (inactive)
O=C(c1[nH]ncc1-c1ccc(Cl)cc1)C1CO1 (stereo not drawn) | -0.11% (inactive)
CCCC(=O)N(CCc1ccccc1)Cc1nc2ccccc2c(=O)[nH]1 | -2.77% (inactive)
Cc1[nH][nH]c(=O)c1C(c1ccc2c(c1)OCO2)c1c(C)[nH][nH]c1=O | 1.31% (inactive)
CC(C)N(Cc1nc(-c2ccc3c(c2)OCO3)no1)CC1CCC(=O)N1 (stereo not drawn) | 2.1% (inactive)
Cc1nc2sc3c(c2c(=O)n1NC(=O)CCl)CCCC3 | 1.1% (inactive)
CC(NS(=O)(=O)c1ccccc1)c1n[nH]c(=S)n1-c1ccccc1 (stereo not drawn) | 0.56% (inactive)
CCN1/C(=C/C(=S)Nc2ccccc2)Sc2ccccc21 | 11.6% (active)
Cc1cc(C)c(C)c(S(=O)(=O)N[C@@H](C)C(=O)OC(C)C(=O)NC(N)=O)c1C (stereo partly drawn) | -2.95% (inactive)
O=C(CCNc1n[nH]c(=O)[nH]c1=O)N/N=C\c1ccc(Br)cc1 | -1.51% (inactive)
CC(=O)OCCOCn1cnn2c(=O)c(Br)c(C)nc12 | 5.31% (inactive)
CCc1ccc(S(=O)(=O)Nc2ccc(C)c(NS(C)(=O)=O)c2)cc1 | -2.18% (inactive)
CN(CC(=O)Nc1cccc(F)c1)CC(=O)Nc1cccc([N+](=O)[O-])c1 | 3.36% (inactive)
O=C(NCc1ccccn1)Nc1ccc(F)cc1 | 3.54% (inactive)
COCCCNC(=O)c1c(F)c(F)c(F)c(F)c1F | 9.02% (active)
NC(=O)c1ccc(-c2csnn2)cc1 | -2.32% (inactive)
O=C(CSc1nnc(SCc2ccc(F)cc2)s1)Nc1ccc(C(=O)O)cc1 | -1.55% (inactive)
CC(CC(=O)Nc1cc(C(F)(F)F)ccc1Cl)c1ccccc1 (stereo not drawn) | -1.69% (inactive)
Cc1[nH]n(C)c(=O)c1N=Nc1ccc(S(C)(=O)=O)cc1 | 1.89% (inactive)
CC1(C)CC(CNCCC(c2ccc(F)cc2)c2ccco2)CCO1 (stereo not drawn) | -2.08% (inactive)
Cc1ccc(Nc2nc(N)nc(CSc3nnc(C)s3)n2)cc1 | 9.2% (active)
COc1cc(OC)cc(C(=O)NC(=S)N2CCN(c3ccc(C(F)(F)F)cc3[N+](=O)[O-])CC2)c1 | 12.2% (active)
CN(C)S(=O)(=O)c1cc(NC(=O)CN2C(=O)NC3(CCCc4ccccc43)C2=O)ccc1Cl (stereo not drawn) | -2.38% (inactive)
O=C(NC1C2CC3CC(C2)CC1C3)c1ccc(N2CCNCC2)c([N+](=O)[O-])c1 (stereo not drawn) | -0.74% (inactive)
Cc1nc(-c2nnc(SCC(=O)Nc3cc(C(F)(F)F)cc(C(F)(F)F)c3)n2C)cs1 | 2.29% (inactive)

Structure (SMILES) | reporter increase
CCN1CCN(CC(=O)Nc2sc3c(c2C#N)CCC3)CC1 | -0.82% (inactive)
COc1ccc(CCn2c(NN=C3CCCC3)nc3c2c(=O)[nH]c(=O)n3C)cc1 | -2.59% (inactive)
COc1ccc(CCNS(=O)(=O)c2ccc(C(=O)NCc3ccco3)cc2)cc1OC | -0.79% (inactive)
CCOC(=O)N1CCN(c2c(NCCN3CCN(c4ccccc4F)CC3)c(=O)c2=O)CC1 | -1.76% (inactive)
Cc1cccc(-[n+]2c(-c3cccc(Br)c3)[nH]c3nc4ccccc4nc32)c1 | 1.73% (inactive)
CN(C)S(=O)(=O)c1cccc(NC(=S)N/N=C/C(=O)c2ccccc2)c1 | -1.91% (inactive)
CC(C)CCNC(=O)C1CCC(CNc2c(N3CCC(C)CC3)c(=O)c2=O)CC1 (stereo not drawn) | -0.83% (inactive)
Cn1c(CSCC(=O)Nc2ccccc2)nnc1SCc1ccccc1 | -1.68% (inactive)
Cn1nnnc1SCC(=O)N1CCN(Cc2ccccc2)CC1 | 1.62% (inactive)
CC(=O)Cn1ncc(N2CCOCC2)c(Br)c1=O | 1.92% (inactive)
NC(=O)NC(=O)CSc1nc2cc([N+](=O)[O-])ccc2n1-c1cccc(C(F)(F)F)c1 | 0.4% (inactive)
CCCc1nc(-c2cc3cc(C)ccc3[nH]c2=O)no1 | -2.96% (inactive)
Cc1ccc(-c2nc(CS(=O)CC(=O)NC3CCCC3)c(C)o2)cc1 (stereo not drawn) | 2.35% (inactive)
Cc1ccc(-c2noc(CN3CCN(Cc4ccccc4)CC3)n2)cc1 | 0.1% (inactive)
Cc1nc2cc(NC(=O)NC3CC3)ccc2n1C | 12.8% (active)
Cc1nnsc1C(=O)NCc1c(F)cccc1Cl | -2.45% (inactive)
CC(=O)NC(=S)Nc1ccc(NC(=S)NC(=O)c2ccc([N+](=O)[O-])cc2)cc1 | 1.61% (inactive)
C=CCn1c(-c2sc(-c3ccccc3)nc2C)n[nH]c1=S | -4.5% (inactive)
C/C=C/c1ccc(OCCCCN2CCC(C)CC2)c(OC)c1 | 28.9% (active)
Cc1nc(/N=C(\N)NC(=O)NC2CCCCC2)nc2ccccc12 | -1.12% (inactive)
Nc1ccc(C(=O)OCC(=O)NC2CCS(=O)(=O)C2)cc1[N+](=O)[O-] (stereo not drawn) | -1.54% (inactive)
Cc1ccc(S(=O)(=O)/N=C(/Nc2ccc3[nH]c(=O)[nH]c3c2)c2ccccc2)cc1 | -1.22% (inactive)
C/C(=N/NC(=O)CN1CCN(S(=O)(=O)c2ccc(Br)cc2)CC1)c1ccncc1 | 0.47% (inactive)
CN(CC(=O)Nc1ccc(F)cc1)CC(=O)Nc1ccc(Cl)c(S(=O)(=O)N2CCOCC2)c1 | -2.59% (inactive)
CC(C)c1ccc(NC(=S)NC2CC3C=CC2C3)cc1 (stereo not drawn) | 18.5% (active)

Structure (SMILES) | reporter increase
Cc1cc(CO)nn1-c1ccc([N+](=O)[O-])cc1 | -1.77% (inactive)
Cc1ccc(NC(=S)Nc2ncccc2C)c(C)c1 | 11.8% (active)
CCOC(=O)c1c(/N=C/C2C(=O)CC(C)(C)CC2=O)sc(C)c1C | 12.6% (active)
O=C(NN1C(=O)C2C(C1=O)C1C=CC2C12CC2)c1ccccc1Cl (stereo not drawn) | 1.5% (inactive)
NC(=O)Cc1ccc2sc(-c3ccccc3)nc2c1 | 14.1% (active)
Cc1ccc(NC(=O)/C(=C\c2ccccc2)NC(=O)c2ccco2)cc1 | 2.36% (inactive)
COc1ccccc1OCc1nc2ccccc2s1 | 10.1% (active)
COc1ccccc1Nc1nc(N)nc(CSC(=S)N2CCOCC2)n1 | -0.95% (inactive)
Cc1ccccc1NC(=S)NNC(=O)c1cccc(Br)c1 | -1.44% (inactive)
CN1CCN(c2ccc(CNS(=O)(=O)c3cccc(F)c3)cc2)CC1 | -0.49% (inactive)
CCC(=O)/C=C1\Sc2ccccc2N1CC | -1.98% (inactive)
CCOP(=O)(OCC)C(Nc1ccc([N+](=O)[O-])cc1)c1ccc(Cl)cc1 (stereo not drawn) | 0.66% (inactive)
NS(=O)(=O)c1ccc(NC(=O)COC(=O)c2cc3ccccc3oc2=O)cc1 | -2.85% (inactive)
Fc1ccccc1/C=N/n1c(-c2cccnc2)n[nH]c1=S | 0.63% (inactive)
CCOC(=O)[C@H]1CCC[C@@H](NS(=O)(=O)c2ccc(NC(C)=O)cc2)C1 | 0.32% (inactive)
CC1(C)CN(c2ccc(-c3ccnc4ncnn34)cc2)C1=O | 9.83% (active)
Cc1ccc(Cc2cnc(NC(=O)/C(C#N)=C/c3ccc(-c4cccc([N+](=O)[O-])c4)o3)s2)cc1 | -0.97% (inactive)
CS(=O)(=O)c1ccc2nnn(OCC(=O)Nc3cccc(C#N)c3)c2c1 | 0.86% (inactive)
CC1=NOC(=O)/C1=C\c1ccccc1 | -0.32% (inactive)
O=C1CC2(CC(c3ccc(Cl)cc3)=NO2)C(=O)N1c1ccccc1 (stereo not drawn) | 0.07% (inactive)
c1ccc(Nc2nc(-c3ccncc3)cs2)nc1 | 11.1% (active)
Cc1cccc(C(=O)NC(=S)N2CCN(c3ccc([N+](=O)[O-])cc3)CC2)c1 | -1.67% (inactive)
CS(=O)(=O)c1sc(C(=O)NC(=S)Nc2ccc(OC(F)(F)F)cc2)c2c1C=CCC2 | 3.21% (inactive)

Source: PubChem BioAssay AID1321 (The Scripps Research Institute Molecular Screening Center, 2008)
